Common to all, as to assay: DAPPL (digital affinity profiling via proximity ligation, sequencing); 10 mM Tris-HCl pH 7.5, 50 mM NaCl, 1 mM DTT, 4% glycerol, room temperature, 30 min; GST-TFs on glutathione beads, 16-mer random dsDNA library, 0.1% formaldehyde crosslink after washing; high values mean tight binding
What all share (conditions): protein: recombinant; tags: N-terminal GST; dsDNA, one strand shown

In one assay the target is T1, FLI1 (Homo sapiens, UniProt Q01543 1-452).
T1 sequence: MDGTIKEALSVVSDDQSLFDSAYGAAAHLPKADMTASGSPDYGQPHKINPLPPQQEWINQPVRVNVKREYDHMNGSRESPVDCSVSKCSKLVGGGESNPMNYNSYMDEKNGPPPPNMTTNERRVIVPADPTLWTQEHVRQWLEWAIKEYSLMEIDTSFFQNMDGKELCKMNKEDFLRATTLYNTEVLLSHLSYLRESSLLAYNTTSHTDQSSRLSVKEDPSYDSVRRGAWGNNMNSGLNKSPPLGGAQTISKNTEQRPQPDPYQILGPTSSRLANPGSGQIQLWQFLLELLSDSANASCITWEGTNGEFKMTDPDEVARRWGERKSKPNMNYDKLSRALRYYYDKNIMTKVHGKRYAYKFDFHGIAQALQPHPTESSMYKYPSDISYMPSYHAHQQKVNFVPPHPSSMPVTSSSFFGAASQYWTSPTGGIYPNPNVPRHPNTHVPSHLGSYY
The essentials:
(§1)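 Sequencing on an Illumina NextSeq500 followed washing, crosslinking with 0.1% formaldehyde, proximity ligation (BsaI/T4 ligase, 1 h, 37 °C) and PCR amplification of pools that had been incubated for 30 min at room temperature with 200 nmole of a random double-stranded 16-mer DNA library in Tris/NaCl/DTT/glycerol buffer. Each pool held DNA-barcoded human transcription factors, expressed in yeast as GST fusions and captured on glutathione beads, plus a tag-only sample. Binding signal is a hexamer's read frequency for a factor divided by its frequency in the tag-only sample.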

For the next assay, the target named is T2, ELK1 (Homo sapiens, UniProt P19419 1-428).
T2 sequence: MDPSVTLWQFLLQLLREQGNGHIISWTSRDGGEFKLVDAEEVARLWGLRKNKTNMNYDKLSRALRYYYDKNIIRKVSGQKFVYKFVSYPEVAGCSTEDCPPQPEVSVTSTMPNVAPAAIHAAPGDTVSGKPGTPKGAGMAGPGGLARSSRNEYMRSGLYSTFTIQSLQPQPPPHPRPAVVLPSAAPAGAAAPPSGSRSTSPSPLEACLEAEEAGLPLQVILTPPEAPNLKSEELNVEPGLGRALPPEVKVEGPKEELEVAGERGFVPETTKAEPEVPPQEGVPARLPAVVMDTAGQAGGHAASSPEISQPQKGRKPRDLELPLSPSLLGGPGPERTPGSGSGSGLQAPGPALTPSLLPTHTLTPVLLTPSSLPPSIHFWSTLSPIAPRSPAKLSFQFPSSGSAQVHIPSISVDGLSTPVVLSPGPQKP
The procedure, abridged:
as §1

Another assay concerns the target T3, GABPA (Homo sapiens, UniProt Q06546 1-454).
T3 sequence: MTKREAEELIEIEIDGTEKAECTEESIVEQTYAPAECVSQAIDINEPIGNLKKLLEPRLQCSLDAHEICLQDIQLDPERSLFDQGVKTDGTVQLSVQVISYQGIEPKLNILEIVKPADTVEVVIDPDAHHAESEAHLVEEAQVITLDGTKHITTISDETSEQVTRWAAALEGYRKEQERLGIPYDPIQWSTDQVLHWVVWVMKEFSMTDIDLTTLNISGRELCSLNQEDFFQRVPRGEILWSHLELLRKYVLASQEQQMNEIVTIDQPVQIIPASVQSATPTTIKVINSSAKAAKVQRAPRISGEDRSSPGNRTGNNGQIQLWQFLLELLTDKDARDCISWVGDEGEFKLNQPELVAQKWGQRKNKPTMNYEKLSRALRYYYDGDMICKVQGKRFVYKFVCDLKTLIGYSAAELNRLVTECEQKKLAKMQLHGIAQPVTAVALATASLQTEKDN
The procedure, abridged: as §1

The next assay addresses ELF1 (Homo sapiens, UniProt P32519 1-619). The procedure, abridged:
as §1

A further assay concerns the target T4, EHF (Homo sapiens, UniProt Q9NZC4 1-300).
T4 sequence: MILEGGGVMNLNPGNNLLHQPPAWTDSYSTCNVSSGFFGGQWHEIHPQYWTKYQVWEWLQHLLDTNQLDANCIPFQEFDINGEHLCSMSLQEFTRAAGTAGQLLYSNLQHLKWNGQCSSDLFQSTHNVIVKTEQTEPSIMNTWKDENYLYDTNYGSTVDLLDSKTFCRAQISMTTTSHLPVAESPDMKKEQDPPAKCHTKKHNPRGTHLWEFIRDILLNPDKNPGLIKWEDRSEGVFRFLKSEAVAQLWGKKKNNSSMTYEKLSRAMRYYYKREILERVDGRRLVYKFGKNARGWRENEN
The essentials: as §1

Another assay concerns the target SPI1 (Homo sapiens, UniProt P17947 1-270). The procedure, abridged:
as §1

In the next assay the target is SPIB (Homo sapiens, UniProt Q01892 1-262). The procedure, abridged:
as §1

In another assay the target is T5, ELK3 (Homo sapiens, UniProt P41970 1-407).
T5 sequence: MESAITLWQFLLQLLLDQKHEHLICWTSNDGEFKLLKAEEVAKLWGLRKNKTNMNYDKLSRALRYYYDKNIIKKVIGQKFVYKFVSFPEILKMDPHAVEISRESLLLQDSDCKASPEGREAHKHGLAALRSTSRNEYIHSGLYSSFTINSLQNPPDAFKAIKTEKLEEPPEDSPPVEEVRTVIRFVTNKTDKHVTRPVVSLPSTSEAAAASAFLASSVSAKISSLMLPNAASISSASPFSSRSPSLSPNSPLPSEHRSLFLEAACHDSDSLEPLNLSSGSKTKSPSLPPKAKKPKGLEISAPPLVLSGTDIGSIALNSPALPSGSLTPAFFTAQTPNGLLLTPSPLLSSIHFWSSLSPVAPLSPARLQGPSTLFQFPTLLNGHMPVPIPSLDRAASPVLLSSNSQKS
The essentials:
as §1

For the next assay, the target named is T6, FEV (Homo sapiens, UniProt Q99581 1-238).
T6 sequence: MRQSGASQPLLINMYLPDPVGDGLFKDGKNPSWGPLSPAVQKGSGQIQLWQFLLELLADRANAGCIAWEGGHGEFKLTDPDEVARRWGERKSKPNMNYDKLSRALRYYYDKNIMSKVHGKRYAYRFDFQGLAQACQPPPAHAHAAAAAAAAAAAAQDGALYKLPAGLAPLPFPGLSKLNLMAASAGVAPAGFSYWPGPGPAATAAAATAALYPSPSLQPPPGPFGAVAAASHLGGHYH
The procedure, abridged:
as §1

The next assay addresses ETV5 (Homo sapiens, UniProt P41161 1-510). The essentials:
as §1

For the next assay, the target named is T7, SPIC (Homo sapiens, UniProt Q8N5J4 1-248).
T7 sequence: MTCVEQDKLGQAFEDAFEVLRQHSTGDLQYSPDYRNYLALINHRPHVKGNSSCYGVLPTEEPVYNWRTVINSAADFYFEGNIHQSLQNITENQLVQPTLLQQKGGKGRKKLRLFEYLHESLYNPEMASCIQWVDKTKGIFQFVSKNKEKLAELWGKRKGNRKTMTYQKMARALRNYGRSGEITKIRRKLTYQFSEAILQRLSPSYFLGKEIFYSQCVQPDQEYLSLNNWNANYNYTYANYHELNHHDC
The essentials: as §1

The next assay deals with ELF4 (Homo sapiens, UniProt Q99607 1-663). The essentials:
as §1

The target in another assay is ETV1 (Homo sapiens, UniProt P50549 1-477). The procedure, abridged:
as §1

A further assay has as its target T8, ERF (Homo sapiens, UniProt P50548 1-548).
T8 sequence: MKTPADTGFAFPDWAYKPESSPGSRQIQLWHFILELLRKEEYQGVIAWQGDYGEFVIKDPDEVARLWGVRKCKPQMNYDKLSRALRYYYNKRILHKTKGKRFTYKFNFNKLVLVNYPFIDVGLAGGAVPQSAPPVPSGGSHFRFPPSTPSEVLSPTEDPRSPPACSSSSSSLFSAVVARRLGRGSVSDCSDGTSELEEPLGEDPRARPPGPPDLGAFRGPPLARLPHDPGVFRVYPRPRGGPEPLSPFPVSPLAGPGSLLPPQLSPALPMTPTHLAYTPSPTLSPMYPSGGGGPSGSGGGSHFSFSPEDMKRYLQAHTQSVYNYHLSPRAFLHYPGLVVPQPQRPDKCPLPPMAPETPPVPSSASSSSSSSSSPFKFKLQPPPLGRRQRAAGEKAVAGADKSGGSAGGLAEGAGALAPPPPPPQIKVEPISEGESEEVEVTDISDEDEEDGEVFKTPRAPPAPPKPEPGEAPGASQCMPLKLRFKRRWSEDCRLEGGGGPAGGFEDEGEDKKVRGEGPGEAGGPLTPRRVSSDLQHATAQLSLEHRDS
The essentials:
as §1

For a further assay, the target named is T9, ETV3L (Homo sapiens, UniProt Q6ZN32 1-361).
T9 sequence: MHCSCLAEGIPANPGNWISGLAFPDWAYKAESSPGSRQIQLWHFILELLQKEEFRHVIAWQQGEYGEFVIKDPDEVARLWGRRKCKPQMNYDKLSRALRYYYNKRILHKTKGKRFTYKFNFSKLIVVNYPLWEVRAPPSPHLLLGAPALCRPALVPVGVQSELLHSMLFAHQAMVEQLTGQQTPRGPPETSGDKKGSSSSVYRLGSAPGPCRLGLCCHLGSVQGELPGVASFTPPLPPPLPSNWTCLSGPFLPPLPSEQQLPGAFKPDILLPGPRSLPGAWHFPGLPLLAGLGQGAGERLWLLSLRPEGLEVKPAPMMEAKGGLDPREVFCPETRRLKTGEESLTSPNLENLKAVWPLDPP
The procedure, abridged:
as §1

For a further assay, the target named is T10, ETS2 (Homo sapiens, UniProt P15036 1-469).
T10 sequence: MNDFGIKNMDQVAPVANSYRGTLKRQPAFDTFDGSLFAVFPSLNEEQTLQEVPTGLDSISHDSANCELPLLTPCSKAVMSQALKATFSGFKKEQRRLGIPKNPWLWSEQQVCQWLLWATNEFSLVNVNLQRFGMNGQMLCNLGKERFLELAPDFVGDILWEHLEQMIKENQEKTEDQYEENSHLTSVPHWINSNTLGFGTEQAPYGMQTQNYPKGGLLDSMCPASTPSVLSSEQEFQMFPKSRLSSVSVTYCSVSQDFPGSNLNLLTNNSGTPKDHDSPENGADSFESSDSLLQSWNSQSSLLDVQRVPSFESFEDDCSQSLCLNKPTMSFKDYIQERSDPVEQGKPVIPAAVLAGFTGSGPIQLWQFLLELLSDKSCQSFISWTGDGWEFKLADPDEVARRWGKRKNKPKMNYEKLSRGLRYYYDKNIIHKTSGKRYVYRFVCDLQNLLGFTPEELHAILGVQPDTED
The essentials: as §1

The target in the next assay is T11, ELF5 (Homo sapiens, UniProt Q9UKW6-2 1-255).
T11 sequence: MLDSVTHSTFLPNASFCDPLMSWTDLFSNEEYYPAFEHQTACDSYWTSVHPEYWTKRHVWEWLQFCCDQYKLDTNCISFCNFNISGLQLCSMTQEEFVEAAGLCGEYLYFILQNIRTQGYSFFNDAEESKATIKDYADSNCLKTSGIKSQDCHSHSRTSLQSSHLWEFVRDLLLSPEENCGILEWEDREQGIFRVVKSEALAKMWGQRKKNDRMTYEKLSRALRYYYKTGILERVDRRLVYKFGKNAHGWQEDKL
The essentials:
as §1

A further assay deals with T12, ETV3 (Homo sapiens, UniProt P41162-2 1-143).
T12 sequence: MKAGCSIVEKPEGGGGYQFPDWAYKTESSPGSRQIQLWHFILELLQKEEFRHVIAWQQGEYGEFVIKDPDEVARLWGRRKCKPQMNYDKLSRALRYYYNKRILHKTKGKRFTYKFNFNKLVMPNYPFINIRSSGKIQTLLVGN
The essentials:
as §1

For another assay, the target named is ETV6 (Homo sapiens, UniProt P41212 1-452). The procedure, abridged: as §1

We go through one sequence from publication PMC7862700, “An all-to-all approach to the identification of sequence-specific readers for epigenetic DNA modifications on cytosine”.

Chain of ETV6 (P41212 whole entry): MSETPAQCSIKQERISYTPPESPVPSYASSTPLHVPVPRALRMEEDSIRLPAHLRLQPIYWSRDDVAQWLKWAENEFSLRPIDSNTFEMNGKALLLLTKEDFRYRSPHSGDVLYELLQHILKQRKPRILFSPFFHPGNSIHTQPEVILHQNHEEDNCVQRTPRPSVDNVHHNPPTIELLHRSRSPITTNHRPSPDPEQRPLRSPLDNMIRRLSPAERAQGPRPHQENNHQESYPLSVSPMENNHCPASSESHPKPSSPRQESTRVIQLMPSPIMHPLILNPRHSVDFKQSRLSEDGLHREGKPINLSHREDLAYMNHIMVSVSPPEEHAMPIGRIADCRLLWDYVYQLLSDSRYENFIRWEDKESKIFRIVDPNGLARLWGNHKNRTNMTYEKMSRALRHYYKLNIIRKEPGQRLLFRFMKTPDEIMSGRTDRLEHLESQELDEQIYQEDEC
Chain of SPIB (Q01892 whole entry): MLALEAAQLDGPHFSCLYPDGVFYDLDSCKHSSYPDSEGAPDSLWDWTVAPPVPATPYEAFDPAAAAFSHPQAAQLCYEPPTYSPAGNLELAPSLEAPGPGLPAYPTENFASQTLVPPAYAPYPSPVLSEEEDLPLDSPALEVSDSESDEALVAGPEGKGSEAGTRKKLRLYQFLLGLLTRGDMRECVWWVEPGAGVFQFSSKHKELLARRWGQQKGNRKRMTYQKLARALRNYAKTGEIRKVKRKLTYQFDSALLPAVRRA
Chain of ELF4 (Q99607 whole entry): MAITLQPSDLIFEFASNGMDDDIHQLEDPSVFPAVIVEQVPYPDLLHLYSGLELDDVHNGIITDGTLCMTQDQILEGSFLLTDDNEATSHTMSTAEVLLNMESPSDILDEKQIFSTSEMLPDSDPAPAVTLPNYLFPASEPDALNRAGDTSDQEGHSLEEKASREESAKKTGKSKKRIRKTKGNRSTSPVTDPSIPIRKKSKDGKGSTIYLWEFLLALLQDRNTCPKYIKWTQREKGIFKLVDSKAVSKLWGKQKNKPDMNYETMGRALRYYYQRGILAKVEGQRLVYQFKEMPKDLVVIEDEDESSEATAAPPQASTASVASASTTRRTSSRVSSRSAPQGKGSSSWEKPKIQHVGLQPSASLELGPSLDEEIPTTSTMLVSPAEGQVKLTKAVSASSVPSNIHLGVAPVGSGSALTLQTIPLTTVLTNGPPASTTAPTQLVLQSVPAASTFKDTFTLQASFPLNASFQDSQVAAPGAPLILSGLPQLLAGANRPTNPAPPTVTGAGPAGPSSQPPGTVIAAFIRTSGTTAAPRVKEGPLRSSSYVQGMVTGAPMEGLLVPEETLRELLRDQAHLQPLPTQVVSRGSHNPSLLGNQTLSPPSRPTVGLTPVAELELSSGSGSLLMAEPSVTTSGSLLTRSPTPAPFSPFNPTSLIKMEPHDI
Chain of ELF1 (P32519 whole entry): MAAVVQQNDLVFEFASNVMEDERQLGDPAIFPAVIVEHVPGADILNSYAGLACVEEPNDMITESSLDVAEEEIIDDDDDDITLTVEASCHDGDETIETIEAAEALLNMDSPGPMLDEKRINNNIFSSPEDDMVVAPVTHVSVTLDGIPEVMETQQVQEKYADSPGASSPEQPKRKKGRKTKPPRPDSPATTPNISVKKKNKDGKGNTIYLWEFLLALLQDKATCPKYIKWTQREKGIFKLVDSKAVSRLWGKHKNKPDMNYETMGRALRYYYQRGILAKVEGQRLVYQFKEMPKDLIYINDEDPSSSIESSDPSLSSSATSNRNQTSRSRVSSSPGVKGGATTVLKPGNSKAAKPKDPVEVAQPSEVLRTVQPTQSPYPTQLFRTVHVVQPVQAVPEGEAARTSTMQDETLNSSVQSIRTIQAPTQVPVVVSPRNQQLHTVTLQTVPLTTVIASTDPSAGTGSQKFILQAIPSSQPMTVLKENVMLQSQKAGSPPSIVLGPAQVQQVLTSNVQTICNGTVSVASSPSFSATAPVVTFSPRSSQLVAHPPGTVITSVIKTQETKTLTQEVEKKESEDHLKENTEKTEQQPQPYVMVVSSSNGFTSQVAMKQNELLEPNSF
Chain of ETV5 (P41161 whole entry): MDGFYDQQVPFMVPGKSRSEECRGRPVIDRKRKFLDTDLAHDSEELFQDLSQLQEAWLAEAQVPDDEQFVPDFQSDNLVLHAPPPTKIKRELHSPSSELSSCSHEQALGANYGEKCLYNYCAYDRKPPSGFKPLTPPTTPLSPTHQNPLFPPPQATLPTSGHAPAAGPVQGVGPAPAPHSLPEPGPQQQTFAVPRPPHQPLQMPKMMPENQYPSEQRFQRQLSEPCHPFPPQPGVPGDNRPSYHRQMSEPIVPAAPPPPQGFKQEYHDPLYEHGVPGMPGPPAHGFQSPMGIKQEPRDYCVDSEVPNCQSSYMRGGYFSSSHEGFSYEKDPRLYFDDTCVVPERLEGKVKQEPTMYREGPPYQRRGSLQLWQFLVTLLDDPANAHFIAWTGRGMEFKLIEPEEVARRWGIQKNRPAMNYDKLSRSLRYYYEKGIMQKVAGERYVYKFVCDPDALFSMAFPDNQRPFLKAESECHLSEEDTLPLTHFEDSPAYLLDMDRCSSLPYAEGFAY
Chain of ETV1 (P50549 whole entry): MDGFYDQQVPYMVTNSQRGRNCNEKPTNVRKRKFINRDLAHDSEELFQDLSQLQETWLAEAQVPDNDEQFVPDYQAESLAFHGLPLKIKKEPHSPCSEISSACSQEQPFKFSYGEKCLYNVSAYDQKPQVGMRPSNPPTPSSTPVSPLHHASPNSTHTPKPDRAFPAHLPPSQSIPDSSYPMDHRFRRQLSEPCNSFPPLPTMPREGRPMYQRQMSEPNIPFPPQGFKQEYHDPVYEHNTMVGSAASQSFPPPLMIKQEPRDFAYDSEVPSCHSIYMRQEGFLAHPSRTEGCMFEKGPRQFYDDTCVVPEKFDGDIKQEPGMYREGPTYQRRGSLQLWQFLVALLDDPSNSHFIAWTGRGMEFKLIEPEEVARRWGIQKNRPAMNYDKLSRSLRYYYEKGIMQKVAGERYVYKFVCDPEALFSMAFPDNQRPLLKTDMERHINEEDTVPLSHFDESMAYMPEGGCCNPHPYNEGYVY

Take TGCTGC: the binding signal in the assay with FLI1 is 1.15 fold enrichment (6-mer frequency, TF over GST control); with ELK1, 1.15 fold enrichment (6-mer frequency, TF over GST control); with GABPA, 1.16 fold enrichment (6-mer frequency, TF over GST control); with ELF1, 1.21 fold enrichment (6-mer frequency, TF over GST control); in the assay with EHF, 1.3 fold enrichment (6-mer frequency, TF over GST control); with SPI1, 1.11 fold enrichment (6-mer frequency, TF over GST control). The binding signal is 1.07 fold enrichment (6-mer frequency, TF over GST control) with SPIB; 1.08 fold enrichment (6-mer frequency, TF over GST control) with ELK3; 1.15 fold enrichment (6-mer frequency, TF over GST control) with FEV; 1.17 fold enrichment (6-mer frequency, TF over GST control) in the assay with ETV5; 1.3 fold enrichment (6-mer frequency, TF over GST control) with SPIC; 1.16 fold enrichment (6-mer frequency, TF over GST control) with ELF4. The binding signal with ETV1 was 1.13 fold enrichment (6-mer frequency, TF over GST control); in the assay with ERF, 1.07 fold enrichment (6-mer frequency, TF over GST control); with ETV3L, 1.34 fold enrichment (6-mer frequency, TF over GST control); with ETS2, 1.15 fold enrichment (6-mer frequency, TF over GST control); with ELF5, 1.16 fold enrichment (6-mer frequency, TF over GST control); with ETV3, 1.23 fold enrichment (6-mer frequency, TF over GST control). Also, the binding signal with ETV6 is 1.1 fold enrichment (6-mer frequency, TF over GST control).
